Hit rate of the full screen: of about 270,000 compounds, about 20 (0.007%) were called active. Only a sample is shown. A number with no mark means an inactive call. Calls follow the shape of the dose curve; as a rule, active = well fitted inhibition curve with a large enough effect; inconclusive = small, poorly fitted or top-dose-only effect, or effect the other way; inactive = flat fitted curve, though single readings scatter.

Results on 56 molecules are retold here after PubChem BioAssay AID1868 (National Center for Advancing Translational Sciences (NCATS), 2009).
% is scaled to controls: 0 for no effect and ±100 for the full control effect.

In this assay the target is Galactokinase (Homo sapiens) (UniProt P51570). The assay can be described thus: qHTS Assay for Inhibitors of Human Galactokinase (GALK). Conditions: Purified GALK, Kinase-Glo residual ATP luminescence; series mostly up to 57.5 µM; activity change, negative = inhibition: at the top concentration. The text has this: NIH Molecular Libraries Probe Production Centers Network [MLPCN] NIH Chemical Genomics Center [NCGC] MLPCN Grant: R03 MH085689-01 Assay Submitter (PI): Kent Lai (University of Utah School of Medicine, 50 N Mario Capecchi Drive, Salt Lake City, UT 84132) NCGC Assay Overview: Inherited deficiency of galactose-1-phosphate uridyltransferase (GALT) can result in a potentially lethal disorder called Classic Galactosemia (OMIM 230400). Several lines of evidence indicate that an elevated level of galactose-1-phosphate (gal-1-p), the product of galactokinase (GALK), is a major, if not sole, pathogenic mechanism in patients with classic galactosemia. Therefore, finding inhibitors of GALK is a potential novel therapy for this inherent metabolic disease and is the long term goal of this project. GALK (provided by the assay submitter) was assayed using ATP and D-(+)-Galactose (Sigma-Aldrich cat# G0750) as substrates. Promega Kinase-Glo Plus (cat# V3774) technology was used to detect the residual ATP following kinetic reaction. Briefly, the Kinase-Glo Plus contains Ultra-Glo [2] luciferase and D-luciferin which generates a bioluminescence signal from the remaining ATP.
Chain of Galactokinase (Homo sapiens) (P51570 whole entry, looked up): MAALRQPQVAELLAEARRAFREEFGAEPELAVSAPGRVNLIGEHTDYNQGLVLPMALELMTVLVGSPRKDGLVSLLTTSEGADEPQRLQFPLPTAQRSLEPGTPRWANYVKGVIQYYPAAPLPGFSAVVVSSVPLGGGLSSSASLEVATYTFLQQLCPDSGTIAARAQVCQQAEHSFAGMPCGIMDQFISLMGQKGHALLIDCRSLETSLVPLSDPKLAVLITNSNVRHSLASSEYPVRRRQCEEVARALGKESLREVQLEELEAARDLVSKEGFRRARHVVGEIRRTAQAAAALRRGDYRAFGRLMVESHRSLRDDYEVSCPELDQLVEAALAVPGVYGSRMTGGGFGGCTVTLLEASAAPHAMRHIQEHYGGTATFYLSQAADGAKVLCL
NCGC Assay Protocol Summary: Three uL/well of ATP-buffer solution (35 uM ATP, 20mM HEPES pH8.0, 5 mM MgCl2, 60 mM NaCl, 1 mM DTT, 0.01% BSA final concentration) was dispensed into 1536-well, assay plates (Greiner, solid white medium-binding plates) with Aurora Discovery BioRAPTR Flying Reagent Dispenser (FRD; Beckton-Dickenson). Compound solution (23 nL) was transferred to the assay plate using the Kalypsys 1536-pin tool. One uL/well GALK-galactose solution (5 nM GALK, 100 uM galactose, 20 mM HEPES pH8.0, 5 mM MgCl2, 60 mM NaCl, 1 mM DTT, 0.01% BSA final concentration) was then added using the FRD yielding a total kinase reaction volume of 4 uL/ well. After 1 hour of room temperature incubation, 4 uL Kinase-Glo Plus reagent was added for a final assay volume of 8 uL/ well. Luminescence was detected with the ViewLux plate reader (Perkin Elmer, Waltham, MA) after 10 min incubation using a 1 sec exposure time and 2x binning.
For the molecule `Cc1ccnc(NC(=O)CCNS(=O)(=O)c2ccc(C)c(C)c2)c1`, the “activity change, negative = inhibition” value is -1.07%.
As for `O=C(Nc1nnc(C2CC2)s1)c1cc(Cl)sc1Cl`, the figure is -5.34%; as for `COc1ccc(Nc2ncnc3sc(C)cc23)cc1`, 1.63%; as for `O=C(CN1CCC(NC(=O)C2CC2)CC1)Nc1ccccc1[N+](=O)[O-]`, -0.918%.
With `Cc1cccc(C(=O)NC(=S)N(C)C2CCCCC2)c1` the figure was -5.91%; with `CN(CCO)c1ccc(/C=N/Nc2nncc3ccccc23)cc1`, 21.5%; with `O=C(NCC(=O)N1CCN(c2ccccc2F)CC1)c1cccs1`, -7.14%.
Turning to `Cc1ccc2nc(N3C(=O)C(O)=C(C(=O)c4ccco4)C3c3cccc(O)c3)sc2c1` (stereo unspecified), the “activity change, negative = inhibition” value was -6.84%.
As to `C[n+]1cc(-c2ccccc2)oc1-c1ccccc1`, the “activity change, negative = inhibition” value is -1.02%.
On to `Cc1cnc(NC(=O)c2ccc(Cl)nc2)s1`, for which the “activity change, negative = inhibition” value was 2.83%.
On to `C=CCN1CCN(C(=O)CCCc2ccccc2)CC1`, for which the “activity change, negative = inhibition” value was 3.4%.
Take `COc1ccc(N2CCN(S(=O)(=O)c3ccc4c(c3)N(C(C)=O)CCO4)CC2)cc1`: the “activity change, negative = inhibition” value was -0.739%.
As for `O=C(O)CCC(=O)N(Cc1ccccc1)Cc1ccccc1`, the figure is 0%.
Turning to `Cc1noc(C)c1CCC(=O)N1CCCC(CO)(Cc2ccccc2)C1` (stereo unspecified), the “activity change, negative = inhibition” value was 2.49%.
As for `O=C(c1noc2c1CCCC2)N1CCc2ccccc2C1`, the “activity change, negative = inhibition” value is -2.74%.
Turning to `Cc1cccc(NC(=O)c2ccc3c(=O)n(CC4CCCO4)c(=S)[nH]c3c2)c1` (stereo unspecified), the “activity change, negative = inhibition” value is 14.2%.
For `COc1cccc(NC(=O)C(=O)c2cn(CC(=O)N3CCOCC3)c3ccccc23)c1`, the “activity change, negative = inhibition” value was 0.368%.
`CCOC(=O)C1CCCN(CCSc2ccc(C)cc2)C1` (stereo unspecified): the “activity change, negative = inhibition” value was -3.07%.
On to `O=C(Nc1ccc(S(=O)(=O)NCC2CCCO2)cc1)c1ccc(F)cc1` (stereo unspecified), for which the “activity change, negative = inhibition” value was -2.11%.
As for `Cc1ccccc1NC(=S)NC(=O)Cc1ccc(Cl)cc1`, the “activity change, negative = inhibition” value is 7.47%.
As to `COCCN1CCN(C(=O)c2cc(COc3ccc(F)cc3Cl)on2)CC1`, the “activity change, negative = inhibition” value was 5.12%.
For `COc1ccc(N(C(=O)c2snc(C(N)=O)c2N)C(C(=O)NC2CCCC2)c2ccc(C)o2)c(OC)c1` (stereo unspecified), the “activity change, negative = inhibition” value was -1.02%.
Consider `O=C(CCl)NNc1nc(-c2ccccc2)c2cc(Cl)ccc2n1`, for which the “activity change, negative = inhibition” value is 0.907%.
Consider `CCOC(=O)Nc1ccc2c(c1)N(C(=O)CCCl)c1ccccc1[S@]2=O`, for which the “activity change, negative = inhibition” value is -2.31%.
Regarding `NC(=O)CSc1nnc(NC(=O)c2ccc(Br)o2)s1`, the “activity change, negative = inhibition” value was 3.28%.
With `CN(C(=O)CCN1C(=O)/C(=C/c2ccccc2F)SC1=S)C1CCS(=O)(=O)C1` (stereo unspecified) the figure was 7.27%.
As for `O=C(CC(n1cncn1)C(Cl)(Cl)Cl)c1ccc([N+](=O)[O-])cc1` (stereo unspecified), the figure is 1.45%; as for `Cc1ccc(NC(=O)CSc2cccc3cccnc23)c(C)c1`, -1.71%; as for `Cc1ccc(/C=N/NC(=O)c2cc3ccccc3cc2O)o1`, 0.24%.
For `COc1ccc(OCc2cc(C(=O)N3CCCC3)no2)c2ccccc12`, the “activity change, negative = inhibition” value was -7.05%.
With `COc1ccccc1C(=O)NC(=S)Nc1ccccc1N1CCCCC1`, the “activity change, negative = inhibition” value was -4.03%.
As for `COc1ccc([N+](=O)[O-])cc1N(CC(=O)Nc1ccccc1C(=O)N1CCOCC1)S(C)(=O)=O`, the figure is 2.62%.
As for `COc1cccc(C(=O)N/N=C(\C)c2cccc(NC(=O)c3ccc(F)cc3)c2)c1OC`, the figure is -11.7%.
As for `Oc1ccccc1-c1cc(-c2ccc(Cl)cc2)n[nH]1`, the “activity change, negative = inhibition” value was -6.23%.
Take `CCSc1nc2sc3c(c2c(=O)n1-c1ccc(C)cc1)CCN(C)C3`: the “activity change, negative = inhibition” value was -3.96%.
With `COc1ccc(NCCc2ccccn2)cc1` the figure was -1.27%.
On to `Cc1ccc(NS(=O)(=O)c2ccc3c(c2)oc(=O)n3C)c(C)c1`, for which the “activity change, negative = inhibition” value is 2.68%.
For the molecule `O=C(Nc1cccc(Cl)c1Cl)c1ccccc1NC(=O)C1CC=CCC1C(=O)O` (stereo unspecified), the “activity change, negative = inhibition” value is -4.93%.
Consider `S=C(Nc1ccc(Cl)cc1Cl)N1CCCC1`, for which the “activity change, negative = inhibition” value is 0.847%.
For the molecule `O=C(Nc1ccnn1C1CCN(Cc2cccc(OCCO)c2)CC1)C1CCCC1`, the “activity change, negative = inhibition” value is 3.25%.
Consider `CC(C)(C)c1ccc(Cn2nnc3c(=O)[nH]c(C4CCCN(C(=O)c5ccco5)C4)nc32)cc1` (stereo unspecified), for which the “activity change, negative = inhibition” value is -1.13%.
As for `CCc1ccccc1OCC(=O)Nc1ccc2c(c1)OCCO2`, the figure is 13.3%; as for `O=[N+]([O-])c1ccc2c(c1)Nc1nc3ccccc3nc1N2`, 6.04%; as for `CC1CN(C(=O)CCC(=O)NCCCN2CCC(Cc3ccccc3)CC2)c2cc(Cl)ccc2O1` (stereo unspecified), -0.958%.
For `Cc1ccc(CSc2nsc(C)c2C#N)cc1`, the “activity change, negative = inhibition” value is -1.65%.
`CC(=O)c1ccc(NC(=O)c2sc3nc4n(c(=O)c3c2C)CCCCC4)cc1`: the “activity change, negative = inhibition” value is 3.59%.
For the molecule `CC(C)=CCN1CCN(CCCc2ccccc2)CC1CCO` (stereo unspecified), the “activity change, negative = inhibition” value is 3.23%.
For the molecule `O=C(Nc1ccc(C2CC2(Cl)Cl)cc1)c1cccc([N+](=O)[O-])c1` (stereo unspecified), the “activity change, negative = inhibition” value is 0.976%.
In the case of `COc1ccccc1/C=C/C(=O)NC(=S)N1CCOCC1`, the “activity change, negative = inhibition” value was -1.25%.
Turning to `COC(=O)c1ccc(COc2ccc(/C=C/C(=O)c3ccc(OC)c(CSCC(=O)O)c3)cc2OC)cc1`, the “activity change, negative = inhibition” value was -6.55%.
As to `COc1ccc(NC(=O)CCCC2CCCCC2)c(OC)c1`, the “activity change, negative = inhibition” value is -2.48%.
Consider `O=c1c2ccccc2ncn1CCCCOc1ccccc1F`, for which the “activity change, negative = inhibition” value is 1.26%.
As to `Brc1ccccc1/C=N/Nc1nc2ccccc2o1`, the “activity change, negative = inhibition” value is -2.18%.
For `COc1ccc(OC)c(NC(=O)Cc2cccs2)c1`, the “activity change, negative = inhibition” value was -3.6%.
As for `CC(CN1CCOCC1)OC(=O)c1ccc(C(C)(C)C)cc1` (stereo unspecified), the “activity change, negative = inhibition” value was 5.88%.
As for `O=C(CNC(=O)c1ccc(F)cc1)c1ccccc1`, the figure is 7.94%.
